Laboratory results published in PubChem BioAssay AID1159580 (chemical genetic matrix, 2015).
In all, about 5,500 compounds went through this assay and about 2,000 (36%) were called active. Roughly 18% stayed inconclusive and do not appear here. Rule as the data show it: active = normalized growth mostly below about 0.91 (no sharp cut-off); inconclusive = no clear call, values can overlap the other calls; inactive = mostly above about 0.92. The list shows a part of the results.

Experiment: chemical genetic growth profiling, strain panel (AID 1159580);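 also: tested at 20 µM; growth read once vehicle control cultures reached saturation at 30 °C; 1 = growth at the plate median or of vehicle wells; lower values mean less growth of the strain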
Conditions: growth OD
[1] = S. cerevisiae deletion strains, locus YDL101C, strain DUN1, stronger effect = lower value
[2] = S. cerevisiae deletion strains, locus YAL013W, strain DEP1, stronger effect = lower value
[3] = S. cerevisiae deletion strains, locus YBR229C, strain ROT2, stronger effect = lower value
[4] = S. cerevisiae deletion strains, locus YCL061C, strain MRC1, stronger effect = lower value
[5] = S. cerevisiae deletion strains, locus YDR150W, strain NUM1, stronger effect = lower value
[6] = S. cerevisiae deletion strains, locus YEL061C, strain CIN8, stronger effect = lower value
[7] = S. cerevisiae deletion strains, locus YGR078C, strain PAC10, stronger effect = lower value
[8] = S. cerevisiae deletion strains, locus YHR030C, strain SLT2, stronger effect = lower value
[9] = S. cerevisiae deletion strains, locus YHR087W, strain rtc3, stronger effect = lower value
[10] = S. cerevisiae deletion strains, locus YJR043C, strain POL32, stronger effect = lower value
[11] = S. cerevisiae deletion strains, locus YJR075W, strain HOC1, stronger effect = lower value
[12] = S. cerevisiae deletion strains, locus YLR039C, strain RIC1, stronger effect = lower value
[13] = S. cerevisiae deletion strains, locus YLR058C, strain SHM2 (second series), stronger effect = lower value
[14] = S. cerevisiae deletion strains, locus YLR085C, strain ARP6, stronger effect = lower value
[15] = S. cerevisiae deletion strains, locus YLR262C, strain YPT6, stronger effect = lower value
[16] = S. cerevisiae deletion strains, locus YML094W, strain GIM5, stronger effect = lower value
[17] = S. cerevisiae deletion strains, locus YMR219W, strain ESC1, stronger effect = lower value
[18] = S. cerevisiae deletion strains, locus YMR263W, strain SAP30, stronger effect = lower value
[19] = S. cerevisiae deletion strains, locus YMR307W, strain GAS1, stronger effect = lower value
[20] = S. cerevisiae deletion strains, locus YNL128W, strain TEP1, stronger effect = lower value
[21] = S. cerevisiae deletion strains, locus YNL153C, strain GIM3, stronger effect = lower value
[22] = S. cerevisiae deletion strains, locus YNL298W, strain CLA4 (second series), stronger effect = lower value
[23] = S. cerevisiae deletion strains, locus YNL322C, strain KRE1, stronger effect = lower value
[24] = S. cerevisiae deletion strains, locus YNR030W, strain Alg12, stronger effect = lower value
[25] = S. cerevisiae deletion strains, locus YPL055C, strain LGE1, stronger effect = lower value
[26] = S. cerevisiae deletion strains, locus YPL241C, strain CIN2, stronger effect = lower value
[27] = S. cerevisiae deletion strains, locus YPR135W, strain CTF4, stronger effect = lower value

Measured: normalized growth

O=C(Nc1ccc(F)cc1)c1cc(Br)ccc1O
active: S. cerevisiae deletion strains, locus YDL017W, strain CDC7, stronger effect = lower value 0.898 | S. cerevisiae deletion strains, locus YDR052C, strain DBF4, stronger effect = lower value 0.905 | S. cerevisiae deletion strains, locus YDR054C, strain cdc34, stronger effect = lower value 0.876 | S. cerevisiae deletion strains, locus YFL009W, strain cdc4, stronger effect = lower value 0.887 | S. cerevisiae deletion strains, locus YFR028C, strain CDC14, stronger effect = lower value 0.863 | S. cerevisiae deletion strains, locus YLR113W, strain HOG1, stronger effect = lower value 0.804 | S. cerevisiae deletion strains, locus YMR277W, strain FCP1, stronger effect = lower value 0.884 | S. cerevisiae deletion strains, locus YPL256C, strain CLN2, stronger effect = lower value 0.837
inactive: S. cerevisiae deletion strains, locus YAR019C, strain CDC15, stronger effect = lower value 0.91 | S. cerevisiae deletion strains, locus YBL105C, strain PKC1, stronger effect = lower value 0.907 | S. cerevisiae deletion strains, locus YBR135W, strain CKS1, stronger effect = lower value 0.901 | S. cerevisiae deletion strains, locus YBR136W, strain MEC1, stronger effect = lower value 0.913 | S. cerevisiae deletion strains, locus YBR160W, strain CDC28, stronger effect = lower value 0.899 | S. cerevisiae deletion strains, locus YDL028C, strain MPS1, stronger effect = lower value 0.909 | [1] 0.952 | S. cerevisiae deletion strains, locus YDL108W, strain KIN28, stronger effect = lower value 0.897 | S. cerevisiae deletion strains, locus YDL132W, strain cdc53, stronger effect = lower value 0.94 | S. cerevisiae deletion strains, locus YDL214C, strain PRR2, stronger effect = lower value 0.867 | S. cerevisiae deletion strains, locus YDR226W, strain ADK1, stronger effect = lower value 0.941 | S. cerevisiae deletion strains, locus YDR477W, strain SNF1, stronger effect = lower value 0.882 | S. cerevisiae deletion strains, locus YER123W, strain YCK3, stronger effect = lower value 0.806 | S. cerevisiae deletion strains, locus YER133W, strain GLC7, stronger effect = lower value 0.908 | S. cerevisiae deletion strains, locus YFL029C, strain CAK1, stronger effect = lower value 0.894 | S. cerevisiae deletion strains, locus YFR003C, strain YPI1, stronger effect = lower value 0.907 | S. cerevisiae deletion strains, locus YFR019W, strain FAB1, stronger effect = lower value 0.901 | S. cerevisiae deletion strains, locus YGR040W, strain KSS1, stronger effect = lower value 0.797 | S. cerevisiae deletion strains, locus YGR052W, strain FMP48, stronger effect = lower value 0.901 | S. cerevisiae deletion strains, locus YGR092W, strain DBF2, stronger effect = lower value 0.614 | S. cerevisiae deletion strains, locus YHR079C, strain IRE1, stronger effect = lower value 0.827 | S. cerevisiae deletion strains, locus YHR082C, strain KSP1, stronger effect = lower value 0.813 | S. cerevisiae deletion strains, locus YHR205W, strain SCH9, stronger effect = lower value 0.615 | S. cerevisiae deletion strains, locus YIL147C, strain SLN1, stronger effect = lower value 0.918 | S. cerevisiae deletion strains, locus YJL095W, strain BCK1, stronger effect = lower value 0.791 | S. cerevisiae deletion strains, locus YJL128C, strain PBS2, stronger effect = lower value 0.957 | S. cerevisiae deletion strains, locus YJL157C, strain FAR1, stronger effect = lower value 0.83 | S. cerevisiae deletion strains, locus YJR016C, strain ILV3, stronger effect = lower value 0.923 | S. cerevisiae deletion strains, locus YJR066W, strain TOR1 (second series), stronger effect = lower value 0.904 | S. cerevisiae deletion strains, locus YJR066W, strain TOR1, stronger effect = lower value 0.786 | S. cerevisiae deletion strains, locus YKL048C, strain ELM1, stronger effect = lower value 0.891 | S. cerevisiae deletion strains, locus YKL067W, strain YNK1, stronger effect = lower value 0.853 | S. cerevisiae deletion strains, locus YKL101W, strain HSL1, stronger effect = lower value 0.817 | S. cerevisiae deletion strains, locus YKL193C, strain SDS22, stronger effect = lower value 0.901 | S. cerevisiae deletion strains, locus YKL203C, strain TOR2, stronger effect = lower value 0.873 | S. cerevisiae deletion strains, locus YLR133W, strain CKI1, stronger effect = lower value 0.835 | S. cerevisiae deletion strains, locus YLR403W, strain SFP1, stronger effect = lower value 0.834 | S. cerevisiae deletion strains, locus YML070W, strain DAK1, stronger effect = lower value 0.86 | S. cerevisiae deletion strains, locus YMR001C, strain CDC5, stronger effect = lower value 0.908 | S. cerevisiae deletion strains, locus YMR205C, strain PFK2 (second series), stronger effect = lower value 0.832 | S. cerevisiae deletion strains, locus YNL006W, strain LST8, stronger effect = lower value 0.923 | S. cerevisiae deletion strains, locus YNL020C, strain ARK1, stronger effect = lower value 0.797 | S. cerevisiae deletion strains, locus YNL161W, strain CBK1, stronger effect = lower value 0.913 | S. cerevisiae deletion strains, locus YNL183C, strain NPR1, stronger effect = lower value 0.758 | S. cerevisiae deletion strains, locus YNL207W, strain RIO2, stronger effect = lower value 0.907 | S. cerevisiae deletion strains, locus YNL222W, strain SSU72, stronger effect = lower value 0.902 | S. cerevisiae deletion strains, locus YNL307C, strain MCK1 (second series), stronger effect = lower value 0.776 | S. cerevisiae deletion strains, locus YOL078W, strain AVO1, stronger effect = lower value 0.898 | S. cerevisiae deletion strains, locus YOL136C, strain PFK27, stronger effect = lower value 0.837 | S. cerevisiae deletion strains, locus YOR061W, strain CKA2, stronger effect = lower value 0.773 | S. cerevisiae deletion strains, locus YOR119C, strain RIO1, stronger effect = lower value 0.881 | S. cerevisiae deletion strains, locus YOR231W, strain MKK1, stronger effect = lower value 0.845 | S. cerevisiae deletion strains, locus YOR329C, strain SCD5, stronger effect = lower value 0.912 | S. cerevisiae deletion strains, locus YPL031C, strain PHO85, stronger effect = lower value 0.865 | S. cerevisiae deletion strains, locus YPL153C, strain RAD53, stronger effect = lower value 0.777 | S. cerevisiae deletion strains, locus YPL204W, strain HRR25, stronger effect = lower value 0.862 | S. cerevisiae deletion strains, locus YPL209C, strain IPL1, stronger effect = lower value 0.909 | S. cerevisiae deletion strains, locus YPR025C, strain CCL1, stronger effect = lower value 0.907 | S. cerevisiae deletion strains, locus YPR106W, strain ISR1, stronger effect = lower value 0.914 | S. cerevisiae deletion strains, locus YPR111W, strain DBF20, stronger effect = lower value 0.893 | S. cerevisiae deletion strains, strain NNK1, stronger effect = lower value 0.927 | S. cerevisiae deletion strains, strain TSCII, stronger effect = lower value 0.902

CCCCC#Cc1ccc(C(=O)NNC(=O)Nc2cc(Cl)cc(Cl)c2)o1
inactive: [2] 1.03 | [3] 1.01 | [4] 0.981 | [1] 1.02 | [5] 0.963 | [6] 0.963 | [7] 1 | [8] 1.01 | [9] 1.01 | [10] 0.998 | [11] 0.973 | [12] 1.03 | [13] 1.01 | [14] 1.07 | [15] 1.05 | [16] 1 | [17] 1.01 | [18] 1.07 | [19] 1 | [20] 0.995 | [21] 0.995 | [22] 1.03 | [23] 1.03 | [24] 0.995 | [25] 1.03 | [26] 1.02 | [27] 0.931

Nc1c(Cl)cc(C(=O)Nc2cc(Cl)cc(Cl)c2)cc1Cl
inactive: [3] 0.957 | [4] 0.994 | [1] 1.02 | S. cerevisiae deletion strains, locus YDL134C, strain PPH21, stronger effect = lower value 0.978 | [5] 0.934 | [6] 0.956 | [7] 0.977 | [9] 0.935 | [11] 0.97 | [13] 0.99 | [14] 0.842 | [15] 0.847 | [16] 0.872 | [17] 0.976 | [18] 0.934 | [20] 0.982 | [21] 0.984 | [23] 1 | [27] 0.894 | S. cerevisiae strains, strain wild type, stronger effect = lower value 0.956
active: [2] 0.897 | [8] 0.496 | [10] 0.907 | [12] 0.77 | [19] 0.651 | [22] 0.825 | [24] 0.778 | [25] 0.8 | [26] 0.821
